± gives the standard deviation of the averaged measurements.

Chain of MurC (C4ZRI6 whole entry, looked up): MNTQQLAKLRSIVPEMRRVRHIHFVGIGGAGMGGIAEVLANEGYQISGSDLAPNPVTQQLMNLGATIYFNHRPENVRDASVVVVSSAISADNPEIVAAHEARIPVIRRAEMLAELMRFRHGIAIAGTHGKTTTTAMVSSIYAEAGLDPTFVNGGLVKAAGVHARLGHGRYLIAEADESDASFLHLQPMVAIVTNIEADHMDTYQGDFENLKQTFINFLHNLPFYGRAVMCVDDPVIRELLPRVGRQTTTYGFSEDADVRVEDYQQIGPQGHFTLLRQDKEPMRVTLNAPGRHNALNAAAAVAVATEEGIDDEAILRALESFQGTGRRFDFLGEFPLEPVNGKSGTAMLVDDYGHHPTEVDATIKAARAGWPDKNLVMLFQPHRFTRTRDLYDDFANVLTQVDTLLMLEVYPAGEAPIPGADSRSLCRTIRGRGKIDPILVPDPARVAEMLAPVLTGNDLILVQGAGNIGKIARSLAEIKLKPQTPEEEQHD

The target of this test is MurC (UniProt C4ZRI6). Briefly: relative enzymatic activity vs untreated control (fraction); higher = less inhibition. Conditions: 100 µM; incubation time: 2 h at 37 C. On the procedure:
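In vitro enzymatic inhibition assays (ProFoldin kits) for 12 purified essential E. coli enzymes or complexes, each treated with 218 active antibacterial compounds at 100 µM for 2 h at 37°C. Read-outs were fluorescence or absorbance (phosphate detection, dye binding), converted to activity via standard curves and expressed relative to untreated DMSO controls.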
`CN1CCN(c2c(F)cc3c(=O)c(C(=O)O)cn4c3c2SCC4)CC1` had a relative enzymatic activity of 0.895 ± 0.076.
Under `CCn1cc(C(=O)O)c(=O)c2cc(F)c(N3CCNC(C)C3)c(F)c21.Cl` (stereo unspecified) stands 0.984 ± 0.05; under `CC1(C)S[C@@H]2[C@H](NC(=O)[C@H](NC(=O)N3CCNC3=O)c3ccccc3)C(=O)N2[C@H]1C(=O)O`, 0.907 ± 0.097; under `Cc1cn([C@H]2C[C@H](N=[N+]=[N-])[C@@H](CO)O2)c(=O)[nH]c1=O`, 1.08 ± 0.11.
`Oc1c(Cl)cc(Cl)c2cccnc12` displayed a relative enzymatic activity of 0.928 ± 0.088.
Next, `N[C@@H]1[C@H]2CN(c3nc4c(cc3F)c(=O)c(C(=O)O)cn4-c3ccc(F)cc3F)C[C@@H]12`: 0.885 ± 0.015.
Under `CCC(C)CCCCC(=O)NC(CCN)C(=O)NC(C(=O)NC(CCN)C(=O)NC1CCNC(=O)C(C(C)O)NC(=O)C(CCN)NC(=O)C(CCN)NC(=O)C(CC(C)C)NC(=O)C(Cc2ccccc2)NC(=O)C(CCN)NC1=O)C(C)O.O=S(=O)(O)O` (stereo unspecified) stands 0.986 ± 0.057; under `COC1=C(N)C(=O)c2nc(-c3nc(C(=O)O)c(C)c(-c4ccc(OC)c(OC)c4O)c3N)ccc2C1=O`, 1.31 ± 0.37.
Next, `O=C(Cn1cnnn1)NC1C(=O)N2C(C(=O)O)=C(CSc3nncs3)CSC12` (stereo unspecified): 1.06 ± 0.098.
Regarding `CC1CCC2(C)C(C=O)=CCCC2C1(C)CC1OC(O)C(=O)C12CO2` (stereo unspecified), the relative enzymatic activity stood at 0.933 ± 0.1.
Consider `NCCONC(=O)[C@@H]1CC[C@@H]2CN1C(=O)N2OS(=O)(=O)O`, for which the relative enzymatic activity was determined as 0.944 ± 0.034.
Next, `O=C(O)P(=O)(O)O`: 0.972 ± 0.058.
`Cc1oc(=O)oc1CN1CCN(c2cc3c(cc2F)c(=O)c(C(=O)O)c2n3C(C)S2)CC1` (stereo unspecified) came in with a relative enzymatic activity of 0.821 ± 0.066.
Next, `CON=C(C(=O)NC1C(=O)N2C(C(=O)OCOC(=O)C(C)(C)C)=C(C=Cc3scnc3C)CSC12)c1csc(N)n1` (stereo unspecified): 0.659 ± 0.044; `C=CC1=C(C(=O)O)N2C(=O)C(NC(=O)C(=NO)c3csc(N)n3)C2SC1` (stereo unspecified): 0.997 ± 0.02; `CO[C@@]12[C@@H]3N[C@@H]3CN1C1=C(C(=O)C(N)=C(C)C1=O)[C@@H]2COC(N)=O`: 1.08 ± 0.11.
Under `CCCN1C[C@H](C)[C@@H](O)[C@](C)(O)[C@@H](CC)OC(=O)[C@H](C)[C@@H](O[C@H]2C[C@@](C)(OC)[C@@H](O)[C@H](C)O2)[C@H](C)[C@@H](O[C@@H]2O[C@H](C)C[C@H](N(C)C)[C@H]2O)[C@](C)(O)C[C@H]1C` stands 1.02 ± 0.024; under `CON=C(C(=O)N[C@@H]1C(=O)N2C(C(=O)OCOC(=O)C(C)(C)C)=C(C=Cc3scnc3C)CS[C@H]12)c1csc(N)n1`, 0.769 ± 0.15.
Under `CC(=O)OCC1=C(C(=O)[O-])N2C(=O)C(NC(=O)Cc3cccs3)C2SC1.[Na+]` (stereo unspecified) stands 1.08 ± 0.043; under `Cn1sccc1=O`, 0.969 ± 0.062; under `CON=C(C(=O)NC1C(=O)N2C(C(=O)O)=C(CSC(=O)c3ccco3)CSC12)c1csc(N)n1.Cl` (stereo unspecified), 0.89 ± 0.22.
`CC(C)(O/N=C(\C(=O)N[C@@H]1C(=O)N2C(C(=O)O)=C(C[n+]3ccccc3)CS[C@H]12)c1csc(N)n1)C(=O)O` gave a relative enzymatic activity of 1.02 ± 0.022.
Next, `CN[C@@H]1[C@H](O)[C@H](NC)[C@H]2O[C@@]3(O)C(=O)C[C@@H](C)O[C@H]3O[C@@H]2[C@H]1O`: 0.955 ± 0.11.
Under `Cl.NC1CCN(c2c(F)cc3c(=O)c(C(=O)O)cn(C4CC4)c3c2Cl)C1` (stereo unspecified) stands 1.06 ± 0.063; under `CS(=O)(=O)c1ccc(C(O)C(CF)NC(=O)C(Cl)Cl)cc1` (stereo unspecified), 1.04 ± 0.036.
Under `Cc1nnc(SCC2=C(C(=O)O)N3C(=O)[C@@H](NC(=O)Cn4cnnn4)[C@H]3SC2)s1` stands 0.988 ± 0.078.
For the compound `C=C1c2cccc(O)c2C(=O)C2=C(O)C3(O)C(=O)C(C(N)=O)=C(O)C(N(C)C)C3C(O)C12.Cl` (stereo unspecified), the relative enzymatic activity came to 1.079 ± 0.0059.
Under `NC[C@H]1OB(O)c2c(OCCCO)cccc21` stands 0.977 ± 0.052; under `CO/N=C(\C(=O)N[C@@H]1C(=O)N2C(C(=O)O)=C(C[N+]3(C)CCCC3)CS[C@H]12)c1csc(N)n1`, 0.8921 ± 0.007; under `N[C@@H]1CN(c2c(F)cc3c(=O)c(C(=O)O)cn([C@@H]4C[C@@H]4F)c3c2Cl)CC12CC2`, 0.971 ± 0.044.
Next, `COC1C=COC2(C)Oc3c(C)c(O)c4c(O)c(c5c(nc6cc(C)ccn65)c4c3C2=O)NC(=O)C(C)=CC=CC(C)C(O)C(C)C(O)C(C)C(OC(C)=O)C1C` (stereo unspecified): 0.715 ± 0.08.

(Values after the supplement of paper PMC9446081.)
